Results from PubChem BioAssay AID743318 (Broad Institute, 2014).
Entries with a potency or affinity are not part of this list. Active and inactive are the calls of the source.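 The calls were made as follows: active = cytotoxic signal drop whose half-maximal concentration is at most twice the top valid dose; inconclusive = flat drop between 30% and 70%, or poor fit; inactive = the rest.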

Test: loss of A549 viability via ATP – cell-based, plate reader, dry powder, set 7, cytotoxicity control, dose response (AID 743318)
Conditions: CellTiter-Glo ATP luminescence, 72 h; series mostly up to 26 µM

SMILES | outcome
Cc1ccc(OCCn2c(=S)[nH]c3ccccc32)c(C)c1 | inactive
COc1ccccc1OCCn1c(=S)[nH]c2ccccc21 | inactive
Fc1ccc2[nH]c(=S)n(CCOc3ccccc3)c2c1 | inactive
CC(C)c1ccccc1NCCn1c(=S)[nH]c2ccccc21 | inactive
Fc1cccc2c1[nH]c(=S)n2CCOc1ccccc1 | inactive
Cc1ccc(OCCn2c(C)nc3ccccc32)cc1 | inactive
COCc1nc2ccccc2n1CCOc1ccc(C(C)(C)C)cc1 | inactive
Cc1cccc(OCCn2c(=S)[nH]c3ccccc32)c1 | inactive
Fc1cccc(OCCn2c(=S)[nH]c3ccccc32)c1 | inactive
Cc1ccc(C(C)C)c(OCCn2c(=S)[nH]c3ccc(F)cc32)c1 | inactive
Cc1ccc(C(C)C)c(OCCn2c(=S)[nH]c3cccc(Cl)c32)c1 | inactive
c1ccc(OCCn2cnc3ccccc32)cc1 | inactive
Cc1ccc(C(C)C)c(OCCn2c(=S)[nH]c3c(C)cccc32)c1 | inactive
CC(C)(C)c1ccc(OCCn2c(=S)[nH]c3ccccc32)cc1 | inactive
CSc1nc2ccccc2n1CCOc1cc(C)ccc1C(C)C | inactive
Cc1cccc(OCCn2c(=S)[nH]c3ccccc32)c1C | inactive
COc1cccc(OCCn2c(=S)[nH]c3ccccc32)c1 | inactive
CCOc1ccc(OCCn2c(=S)[nH]c3ccccc32)cc1 | inactive
CC(C)c1ccc(OCCn2c(=S)[nH]c3ccccc32)cc1 | inactive
Fc1ccc2c(c1)[nH]c(=S)n2CCOc1ccccc1 | inactive
S=c1[nH]c2ccccc2n1CCOc1ccccc1 | inactive
Cc1ccc(C(C)C)c(OCCn2c(CO)nc3ccccc32)c1 | inactive
Fc1ccc(OCCn2c(=S)[nH]c3ccccc32)cc1 | inactive
Cc1cccc(OCCn2c(=S)[nH]c3c(F)cccc32)c1 | inactive
S=c1[nH]c2cccc(Cl)c2n1CCOc1ccccc1 | inactive
